{"source": "PubChem BioAssay (NCI)", "note": "Values joined by “and” are separate entries in the source; they are usually repeats but may differ in a detail not shown here. Identical values can stand only once. About 83,000 compounds went through this panel and 20% of them were active in at least one assay; those are over-represented in the sample as a whole.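 Growth was measured after 48 h exposure to one concentration of compound in 96-well plates. Values under 10 count as active.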 Active and inactive are the calls of the source."}
{"test_system": "A549/ATCC NSCLC", "experiment": "NCI-60 one-dose screen, 48 h (100 = growth as untreated, 0 = no growth, -100 = all killed)", "conditions": "10 µM unless noted"}
{"smiles": "Oc1ccc(/C=N/NC(=S)Nc2ccccc2)nc1", "growth": "11.5% (inactive)"}
{"smiles": "COc1ccccc1OC(=O)Oc1ccccc1OC", "growth": "90.1% (inactive) and 109% (inactive)"}
{"smiles": "O=C1C=CC(=O)N1C1c2ccccc2-c2ccccc21", "growth": "91.4% (inactive)"}
{"smiles": "O=C(CC1(O)C(=O)Nc2c(Cl)ccc(Cl)c21)c1ccc(Cl)cc1Cl", "note": "(stereo unspecified)", "growth": "91.4% (inactive)"}
{"smiles": "Cc1cc2nc(CS)[nH]c2cc1C", "growth": "94.2% (inactive)"}
{"smiles": "O=C(Nc1cccc(Br)c1)Oc1ccc(Cl)c2cccnc12", "growth": "23.6% [100 µM] (inactive)"}
{"smiles": "CN(C)c1ccc(N=Nc2cccc3ccccc23)cc1", "growth": "89.8% (inactive)"}
{"smiles": "O=[N+]([O-])c1ccc(N=Nc2ccc(O)cc2O)cc1", "growth": "62.6% (inactive)"}
{"smiles": "CC(C)(C)CC(C)(C)c1ccc(OCCSC(=N)N)cc1", "growth": "77.2% (inactive)"}
{"smiles": "CCCCCCCCCCCCCCCC[N+](C)(CCO)Cc1cnc[nH]1", "note": "(stereo unspecified)", "growth": "-36.1% (active)"}
{"smiles": "Nc1nc(N)c2nc(CNc3ccc(C(=O)NC(CCC(=O)O)C(=O)O)cc3)cnc2n1", "note": "(stereo unspecified)", "growth": "28.7% (inactive) and 36.9% (inactive)"}
{"smiles": "Cc1ccc2c(ccc3c[n+]4c5ccccc5ccc4n32)c1", "growth": "4.82% (active)"}
{"smiles": "CN(Cc1cnc2nc(N)nc(N)c2n1)c1ccc(C(=O)NC(CCC(=O)O)C(=O)O)cc1", "note": "(stereo unspecified)", "growth": "19.8% (inactive)"}
{"smiles": "NC(=S)N/N=C\\c1nccc2c(C(F)(F)C(F)(F)C(F)(F)F)cccc12", "growth": "-20.8% (active)"}
{"smiles": "CCC(CC)COC(=O)c1ccc(O)c(O)c1", "growth": "52% (inactive)"}
{"smiles": "O=C(/C=C/C=C/c1ccccc1)c1ccco1", "growth": "101% (inactive)"}
{"smiles": "C/C=C1\\SC(=S)NC1=O", "growth": "99.7% (inactive)"}
{"smiles": "O=C(/C=C\\c1cc(Br)ccc1O)/C=C/c1cc(Br)ccc1O", "growth": "-8.66% (active)"}
{"smiles": "O=Nc1ccccc1N=O", "growth": "86.2% (inactive)"}
{"smiles": "COC(=O)Nc1nc2ccc(C(=O)c3ccccc3)cc2[nH]1", "growth": "20.8% (inactive) and 22.2% (inactive) and 17.2% (inactive)"}
{"smiles": "CCCCCC(CCCCC)C(=O)O", "growth": "102% (inactive)"}
{"smiles": "Oc1c(Br)c(Br)c(O)c(Br)c1Br", "growth": "118% (inactive)"}
{"smiles": "CCCCCCCCCCCCCCCCOP(=O)([O-])OCC[N+](C)(C)C", "growth": "31.8% (inactive)"}
{"smiles": "CC1SC(=S)N(c2ccc(Cl)cc2)C1=O", "note": "(stereo unspecified)", "growth": "93.8% (inactive) and 95.7% (inactive)"}
{"smiles": "Cc1ccc2nc(-[n+]3cc4ccccc4cc3C)ccc2c1", "growth": "43.1% (inactive)"}
{"smiles": "O=C(Nc1ccccc1)Oc1c(Cl)c(Cl)c(Cl)c(Cl)c1Cl", "growth": "106% (inactive) and 91.9% (inactive)"}
{"smiles": "NC(=O)/C=C/C(=O)c1c(Cl)cccc1Cl", "growth": "-43.1% (active)"}
{"smiles": "S=C(N/N=C/c1ccccn1)Nc1ccccn1", "growth": "20.7% (inactive)"}
{"smiles": "CC1=CC(O)C2CC1C2(C)C", "note": "(stereo unspecified)", "growth": "91.9% (inactive) and 106% (inactive)"}
{"smiles": "Cc1ccnc2c1ccc1c(C)ccnc12", "growth": "8.87% (active)"}
{"smiles": "O=C(Oc1cccc2cccnc12)c1ccccc1", "growth": "100% (inactive) and 103% (inactive)"}
{"smiles": "CC1(C)CC([P+](c2ccccc2)(c2ccccc2)c2ccccc2)=NN1", "growth": "37.1% (inactive)"}
{"smiles": "CCCCCCCCCCCCCCCCN(CC)CC", "growth": "-69.5% (active)"}
{"test_system": "786-0 renal", "experiment": "NCI-60 one-dose screen, 48 h (100 = growth as untreated, 0 = no growth, -100 = all killed)", "conditions": "10 µM unless noted"}
{"smiles": "Oc1ccc(/C=N/NC(=S)Nc2ccccc2)nc1", "growth": "-21% (active)"}
{"smiles": "COc1ccccc1OC(=O)Oc1ccccc1OC", "growth": "103% (inactive) and 96.6% (inactive)"}
{"smiles": "O=C1C=CC(=O)N1C1c2ccccc2-c2ccccc21", "growth": "75.2% (inactive)"}
{"smiles": "O=C(CC1(O)C(=O)Nc2c(Cl)ccc(Cl)c21)c1ccc(Cl)cc1Cl", "note": "(stereo unspecified)", "growth": "102% (inactive)"}
{"smiles": "Cc1cc2nc(CS)[nH]c2cc1C", "growth": "81.6% (inactive)"}
{"smiles": "O=C(Nc1cccc(Br)c1)Oc1ccc(Cl)c2cccnc12", "growth": "89.3% [100 µM] (inactive)"}
{"smiles": "CN(C)c1ccc(N=Nc2cccc3ccccc23)cc1", "growth": "100% (inactive)"}
{"smiles": "O=[N+]([O-])c1ccc(N=Nc2ccc(O)cc2O)cc1", "growth": "51.3% (inactive)"}
{"smiles": "CC(C)(C)CC(C)(C)c1ccc(OCCSC(=N)N)cc1", "growth": "28.2% (inactive)"}
{"smiles": "CCCCCCCCCCCCCCCC[N+](C)(CCO)Cc1cnc[nH]1", "note": "(stereo unspecified)", "growth": "-40.1% (active)"}
{"smiles": "Nc1nc(N)c2nc(CNc3ccc(C(=O)NC(CCC(=O)O)C(=O)O)cc3)cnc2n1", "note": "(stereo unspecified)", "growth": "13.9% (inactive) and 8.47% (active)"}
{"smiles": "Cc1ccc2c(ccc3c[n+]4c5ccccc5ccc4n32)c1", "growth": "27.4% (inactive)"}
{"smiles": "CN(Cc1cnc2nc(N)nc(N)c2n1)c1ccc(C(=O)NC(CCC(=O)O)C(=O)O)cc1", "note": "(stereo unspecified)", "growth": "13.7% (inactive)"}
{"smiles": "NC(=S)N/N=C\\c1nccc2c(C(F)(F)C(F)(F)C(F)(F)F)cccc12", "growth": "-48.3% (active)"}
{"smiles": "CCC(CC)COC(=O)c1ccc(O)c(O)c1", "growth": "78.5% (inactive)"}
{"smiles": "O=C(/C=C/C=C/c1ccccc1)c1ccco1", "growth": "104% (inactive)"}
{"smiles": "C/C=C1\\SC(=S)NC1=O", "growth": "97.8% (inactive)"}
{"smiles": "O=C(/C=C\\c1cc(Br)ccc1O)/C=C/c1cc(Br)ccc1O", "growth": "-68% (active)"}
{"smiles": "O=Nc1ccccc1N=O", "growth": "116% (inactive)"}
{"smiles": "COC(=O)Nc1nc2ccc(C(=O)c3ccccc3)cc2[nH]1", "growth": "19.8% (inactive) and 23.6% (inactive) and 31.9% (inactive)"}
{"smiles": "CCCCCC(CCCCC)C(=O)O", "growth": "107% (inactive)"}
{"smiles": "Oc1c(Br)c(Br)c(O)c(Br)c1Br", "growth": "111% (inactive)"}
{"smiles": "CCCCCCCCCCCCCCCCOP(=O)([O-])OCC[N+](C)(C)C", "growth": "48.6% (inactive)"}
{"smiles": "CC1SC(=S)N(c2ccc(Cl)cc2)C1=O", "note": "(stereo unspecified)", "growth": "91.5% (inactive) and 93.1% (inactive)"}
{"smiles": "Cc1ccc2nc(-[n+]3cc4ccccc4cc3C)ccc2c1", "growth": "81.2% (inactive)"}
{"smiles": "O=C(Nc1ccccc1)Oc1c(Cl)c(Cl)c(Cl)c(Cl)c1Cl", "growth": "105% (inactive) and 97.1% (inactive)"}
{"smiles": "NC(=O)/C=C/C(=O)c1c(Cl)cccc1Cl", "growth": "-98.8% (active)"}
{"smiles": "S=C(N/N=C/c1ccccn1)Nc1ccccn1", "growth": "2.42% (active)"}
{"smiles": "CC1=CC(O)C2CC1C2(C)C", "note": "(stereo unspecified)", "growth": "95.7% (inactive) and 110% (inactive)"}
{"smiles": "Cc1ccnc2c1ccc1c(C)ccnc12", "growth": "6.29% (active)"}
{"smiles": "O=C(Oc1cccc2cccnc12)c1ccccc1", "growth": "100% (inactive) and 107% (inactive)"}
{"smiles": "CC1(C)CC([P+](c2ccccc2)(c2ccccc2)c2ccccc2)=NN1", "growth": "80.4% (inactive)"}
{"smiles": "CCCCCCCCCCCCCCCCN(CC)CC", "growth": "-86.1% (active)"}
